Data reported in ChEMBL document CHEMBL3988442, “University of Dundee, Small-Polar-MMV Screening Library” (2021).

Key:
[1] = target: T1, Aspartate--tRNA(Asp/Asn) ligase (Mycobacterium tuberculosis (strain ATCC 25618 / H37Rv)) (UniProt P9WFW3); experiment: Assay for Asp RNA synthetase-1 from Mycobacterium tuberculosis; format: functional; parameters: scale not given: direction of the effect not stated beside the values; settings: 30 µM; also: in the data most compounds retested in dose-response had high values
T1 sequence (whole entry): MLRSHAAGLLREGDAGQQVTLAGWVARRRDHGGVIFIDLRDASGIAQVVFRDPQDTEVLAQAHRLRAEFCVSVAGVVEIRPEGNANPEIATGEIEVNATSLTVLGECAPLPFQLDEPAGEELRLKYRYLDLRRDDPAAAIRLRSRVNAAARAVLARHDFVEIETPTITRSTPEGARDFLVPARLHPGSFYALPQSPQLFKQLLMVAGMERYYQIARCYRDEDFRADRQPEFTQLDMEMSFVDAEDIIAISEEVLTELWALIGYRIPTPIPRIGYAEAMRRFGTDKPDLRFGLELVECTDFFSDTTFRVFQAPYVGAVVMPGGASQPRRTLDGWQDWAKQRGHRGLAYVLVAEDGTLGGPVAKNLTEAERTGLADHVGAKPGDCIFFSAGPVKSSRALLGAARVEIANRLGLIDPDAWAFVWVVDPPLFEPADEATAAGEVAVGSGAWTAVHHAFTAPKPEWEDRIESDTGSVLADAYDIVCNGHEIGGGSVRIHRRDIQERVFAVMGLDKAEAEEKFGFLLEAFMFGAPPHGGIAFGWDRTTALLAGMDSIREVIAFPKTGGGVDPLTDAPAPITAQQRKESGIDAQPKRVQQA

[2] = target: Shiga toxin 2 (Escherichia coli O157:H7) (UniProt P09385+P09386); experiment: E. coli 0.157:H7 Shiga Toxin SOP - stx2 screening assay; format: functional; parameters: scale not given: direction of the effect not stated beside the values; settings: 30 µM

SMILES	Percent Effect [1]	Percent Effect [2]
COc1ccc(Cl)cc1C(=O)N1CCCC(n2nc(C)nc2C)C1 (configuration not stated)	-5.94%	7.05%
CC(C)c1nc(C2CCCN(C(=O)CCn3ccnc3)C2)no1 (configuration not stated)	5.96%	3.56%
COCc1ncc(CN2CCC(Oc3ccccc3OC)CC2)cn1	0.276%	-1.31%
O=C(NCc1cccs1)C1CN(C(=O)c2cccs2)CC12CCOCC2 (configuration not stated)	6.61%	5.39%
CNc1nc2c(s1)C(c1c(Cl)cccc1Cl)CC(=O)N2 (configuration not stated)	50.9%	5.63%
CCc1nnc(CN2CCN(C(=O)c3ccccn3)CC2)o1	-0.577%	21.4%
CSc1ccccc1CN1CCCn2nc(CNC(=O)N(C)C)cc2C1	2.53%	-34.2%
Cc1cc(C)n(CC2CN(CC(=O)Nc3nncs3)CCO2)n1 (configuration not stated)	1.4%	9.91%
Cc1cnn(CC(C)NCc2nc(-c3ccco3)no2)c1 (configuration not stated)	-4.9%	2.91%
Cn1cc(Cl)cc1C(=O)N1CCN(Cc2ccsc2)CC1	-1.54%	15.6%
c1cnnc(N2CCCC2CNc2nc3ccccc3o2)c1 (configuration not stated)	-3.6%	-10.1%
Cc1cc(CNC(=O)N2CCCN(Cc3ccccc3)CC2)no1	-4.23%	9.91%
O=C1NC(c2ccccc2)=N[C@@]12CC[C@@H]1CN(CC3CCOCC3)C[C@@H]12	1.31%	-0.652%
CCc1nnsc1C(=O)N1CCCN(Cc2cnn(C)c2)CC1	3.06%	7.82%
CC(C)Oc1ncnc2c1CCN(C(=O)c1cccn1C)CC2	-1.46%	-10.4%
CCOc1ncccc1NC(=O)NC1CCN(S(C)(=O)=O)CC1	5.32%	-16.8%
CC(OCC1CC1)C(=O)N1CCCN(Cc2nccn2C)CC1 (configuration not stated)	7.9%	-20.4%
CC(C)c1ncc2c(n1)CN(Cc1cccc(C#N)c1)CC2	0.9%	-1.08%
Cn1ccnc1CN1CCCC1c1noc(C2CC2)n1 (configuration not stated)	-0.426%	-7.56%
Cc1ccc(Nc2nccc(C3CCCN(CC(=O)N(C)C)C3)n2)nc1 (configuration not stated)	-2.93%	-28.3%
CC(C)CS(=O)(=O)N1C[C@H]2C[C@H](C(=O)NCc3ccccc3)[C@@H](C1)O2	2.67%	-41.8%
Cn1cnc2c1CCN(Cc1noc(-c3ccccc3)n1)C2	3.96%	12.6%
CNS(=O)(=O)Cc1ccc(CNC(=O)Nc2cn[nH]c2)cc1	-0.228%	-4.62%

SMILES	Percent Effect [1]	Percent Effect [2]
Cc1noc(CCCC(=O)NC(C)c2cn(-c3ccccc3)nn2)n1 (configuration not stated)	-5.92%	0.819%
CN(Cc1nnc(C2CC2)n1C)C1CCN(CCc2cccs2)C1 (configuration not stated)	1.39%	-43.7%
CN(C)CCNC(=O)CNC(=O)N1CCc2c([nH]c3ccc(Cl)cc23)C1	6.71%	-77.4%
Cn1ccnc1CC1CCCN(C(=O)Nc2cccn(C)c2=O)C1 (configuration not stated)	2.75%	-3.01%
O=C(CCC(=O)N1CCCC1c1cccs1)N1CCc2sccc2C1 (configuration not stated)	-0.31%	-7.21%
CC(O)CN1CCN(Cc2cccc(C(=O)N(C)C)c2)CC1 (configuration not stated)	-6.5%	-1.9%
O=c1cc(Cn2ccnc2)nc2n1CCCN(Cc1ccsc1)C2	-0.029%	-13.8%
COCC(C)(O)CNC(=O)COc1ccccc1OC (configuration not stated)	-4.69%	-2.25%
CC(C)OCCCNC(=O)CS(=O)(=O)Cc1ccc(Cl)c(Cl)c1	5.22%	30.4%
Cn1cc(C(=O)Nc2ccc3c(c2)CN(C(=O)c2ccco2)CC3)nn1	5.79%	-88.9%
CC(NC(=O)c1cc(-c2cccc(Cl)c2)no1)C(=O)N1CCCC1 (configuration not stated)	0.15%	-14.8%
O=C(NCCCOCC1CC1)Nc1cccnc1N1CCOCC1	-1.34%	4.93%
CCN(CC)C(=O)Cn1ccc2cc(NC(=O)C3CCCO3)ccc21 (configuration not stated)	-4.41%	-1.75%
Cc1nc(CN2C(=O)C[C@@H]3[C@@H]2CCN3C(=O)C2CCOCC2)cs1	-2.3%	-52.6%
Cn1ccc(CN2CCC(Oc3ccccc3)CC2)cc1=O	-1.21%	-5.66%
O=C(CCc1ccccc1)C1CCCN(C(=O)c2ncc(F)cc2F)C1 (configuration not stated)	7.65%	2.26%
CC(C)COC(C)C(=O)NCc1ccc(N(C)C)cc1 (configuration not stated)	5.65%	-8.68%
Cc1nc(N2CCN(C(=O)C(C)(C)C)CC2)cc(-n2cnc(C)c2C)n1	0.832%	-43.6%
CN(C)C(=O)CC1CC2(CCN(CC3CC3)CC2)c2cc(F)ccc21 (configuration not stated)	2.15%	-3.11%
COc1ccc(C(=O)NCCCn2ccnc2)c(OC)n1	-1.77%	-22.8%
CC(O)CN1CCN(Cc2nnc(C3CC3)o2)CC1 (configuration not stated)	0.971%	-17.9%
O=C(NCCOc1ccc2c(c1)OCO2)C1CC(=O)N(CC2CC2)C1 (configuration not stated)	4.55%	24.2%
Cc1ccc(CN2CC[C@H]3[C@@H]2CCC(=O)N3CCN2CCCC2)s1	2.78%	-33.4%
